This passage reports outcome and AC50 results from PubChem BioAssay (EPA / NIEHS).

Assay [1] in a line: BSK_3C_VCAM1: BioMAP Diversity Plus: 3C Assay for Vascular cell adhesion molecule 1 (VCAM1) Biomarker Activity (AID 2282999; active means hit-call score of the fitted dose curve at least 0.9, where 1 is the maximum; inactive means score below 0.9). Conditions: BioMAP 3C HUVEC, VCAM1 ELISA, cytokine-stimulated; actives raise or lower the signal. In outline:
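Human umbilical vein endothelial cells were dosed with compound for 24 h, after which cell-surface VCAM-1 was quantified by ELISA. Bidirectional curve fitting used DMSO as negative control and activity baseline.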

A short description of assay [2]: BSK_4H_Eotaxin3: BioMAP Diversity Plus: 4H Assay for Eotaxin 3 Biomarker Activity (AID 2283000; active means hit-call score of the fitted dose curve at least 0.9, where 1 is the maximum; inactive means score below 0.9;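 further: CCL26 protein level quantified by ELISA in parallel with SRB cytotoxicity check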). The conditions noted are these: primary human endothelial cells (HUVEC); actives raise or lower the signal. In outline: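 HUVEC, 24 h post-dose, ELISA for Eotaxin-3/CCL26. Gain or loss of signal fitted bidirectionally vs DMSO baseline.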
The target in assay [3] is human Peroxisome Proliferator-activated Receptor delta (PPARd), PPARD (gene 5467) (UniProt Q03181). Kind of assay: ATG_PPARd_TRANS: Attagene TRANS-FACTORIAL HepG2 Assay for human Peroxisome Proliferator-activated Receptor delta (PPARd) (AID 2283002). In outline: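 Multiplexed trans-activation format: HepG2 liver cells expressing exogenous NR-Gal4 chimeras and GAL4-UAS reporters were exposed for 24 h. Reporter mRNA was detected by RT-PCR with capillary electrophoresis fluorescence; activity fitted as gain of signal relative to DMSO.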

Read-out in assay [4]: Intercellular Adhesion Molecule 1 (ICAM1), ICAM1 (gene 3383)
Nature of the assay: BSK_3C_ICAM1: BioMAP Diversity Plus: 3C Assay for Intercellular Adhesion Molecule 1 (ICAM1) Biomarker Activity (AID 2283003; active means hit-call score of the fitted dose curve at least 0.9, where 1 is the maximum; inactive means score below 0.9). Conditions: primary human endothelial cells (HUVEC); actives raise or lower the signal. In outline:
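ICAM-1 levels measured by ELISA after HUVEC cultures in the 3C system had been dosed for 24 h. Gain or loss of signal relative to DMSO was fitted in both directions.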

Assay [5] has as its target human Retinoic Acid Receptor beta (RARb), RARB (gene 5915) (UniProt P10826). Kind of assay: ATG_RARb_TRANS: Attagene TRANS-FACTORIAL HepG2 Assay for human Retinoic Acid Receptor beta (AID 2283004). In outline:
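HepG2 cells transiently transfected with multiplexed GAL4-UAS reporter units expressing chimeric NR–Gal4 fusions; 24 h compound exposure. Reporter mRNA quantified by RT-PCR, 6-FAM labelling, HpaI digestion and capillary electrophoresis; gain-of-signal fitted against DMSO baseline.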

The nature of assay [6]: BSK_3C_Proliferation: Cell Proliferation Assessment in the BioMAP Diversity Plus: 3C Assay (AID 2283006; active means hit-call score of the fitted dose curve at least 0.9, where 1 is the maximum; inactive means score below 0.9;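 on AC50: potency may reflect either rise or fall in cell number versus DMSO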). The conditions noted are these: primary human endothelial cells (HUVEC). In outline:
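Read-out is total protein by SRB absorbance at 560 nm, taken as a proxy for relative cell number. Primary human umbilical vein endothelium cultured below confluence was dosed for 48 h, TCA-fixed and SRB-stained; curves were fitted bidirectionally versus DMSO.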

Assay [7] concerns the target Peroxisome proliferator-activated receptor gamma (Homo sapiens) (UniProt P37231). Nature of the assay: ATG_PPARg_TRANS: Attagene TRANS-FACTORIAL HepG2 Assay for human Peroxisome Proliferator-activated Receptor-gamma (PPARg) (AID 2283007). In outline: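 A TRANS-format multiplexed reporter assay measures activity of an exogenous chimeric NR-Gal4 protein in HepG2 cells. After 24 h of chemical exposure, reporter transcripts are amplified, fluorescently labelled and sized by capillary electrophoresis, with gain of signal scored against DMSO.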

Assay [8] concerns the target Nuclear receptor subfamily 1 group I member 2 (Homo sapiens) (UniProt O75469). Kind of assay: ATG_PXR_TRANS: Attagene TRANS-FACTORIAL HepG2 Assay for human Pregnane X Receptor (PXR) (AID 2283008). In outline:
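HepG2 cells transiently transfected with multiple reporter units, here a PXR-GAL4 chimera driving a GAL4-UAS reporter; 24 h compound exposure. Reporter mRNA measured by RT-PCR, FAM labelling and capillary electrophoresis; gain of signal fitted against DMSO baseline.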

Assay [9] deals with human Retinoic Acid Receptor gamma (RARg), RARG (gene 5916) (UniProt P13631). Nature of the assay: ATG_RARg_TRANS: Attagene TRANS-FACTORIAL HepG2 Assay for human Retinoic Acid Receptor gamma (RARg) (AID 2283009). In outline: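 Transient transfection of HepG2 with multi-reporter constructs, then 24 h chemical treatment. Total RNA isolated, reverse-transcribed, PCR-amplified, fluorescently labelled and resolved by capillary electrophoresis; activity scored as mRNA induction versus DMSO.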

The target in assay [10] is Retinoic acid receptor RXR-alpha (Homo sapiens) (UniProt P19793). Kind of assay: ATG_RXRa_TRANS: Attagene TRANS-FACTORIAL HepG2 Assay for human Retinoid X Receptor alpha (RXRa) (AID 2283012). In outline:
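Transient transfection of human HepG2 with multiple GAL4-UAS reporter constructs; 24 h compound exposure; total RNA isolated, reverse-transcribed, PCR-amplified, 6-FAM labelled, HpaI-cut, resolved by capillary electrophoresis. Positive-direction fit versus DMSO.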

The target of assay [11] is human Retinoid X Receptor beta (RXRb), RXRB (gene 6257) (UniProt P28702). Nature of the assay: ATG_RXRb_TRANS: Attagene TRANS-FACTORIAL HepG2 Assay for human Retinoid X Receptor beta (RXRb) (AID 2283013). In outline:
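Transfect HepG2 with GAL4-UAS multi-reporter constructs (chimeric NR-Gal4, TRANS format); dose compound 24 h; isolate RNA, RT-PCR, FAM primer extension, HpaI digest; quantify by capillary electrophoresis; positive direction vs DMSO.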

The target of assay [12] is human Thyroid Receptor alpha (THRa1), THRA (gene 7067) (UniProt P10827). Kind of assay: ATG_THRa1_TRANS: Attagene TRANS-FACTORIAL HepG2 Assay for human Thyroid Receptor alpha (THRa1) (AID 2283014). In outline:
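HepG2 cells transiently transfected with multiplexed GAL4-UAS reporter units for exogenous chimeric THRa1-Gal4; reporter mRNA measured 24 h after dosing by RT-PCR, 6-FAM labelling, HpaI digestion and capillary electrophoresis. Gain-of-signal fitted versus DMSO baseline.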

Read-out in assay [13]: E-selectin (Homo sapiens) (UniProt P16581)
Kind of assay: BSK_3C_Eselectin: BioMAP Diversity Plus: 3C Assay for Eselectin Biomarker Activity (AID 2283015; active means hit-call score of the fitted dose curve at least 0.9, where 1 is the maximum; inactive means score below 0.9;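 further: cell surface E-selectin protein quantified by ELISA 24 h after dosing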). The conditions noted are these: primary human endothelial cells (HUVEC); actives raise or lower the signal. In outline: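 Primary human umbilical vein endothelial cells (3C system) were dosed with chemical and cell-surface E-selectin measured by ELISA 24 h later. Bidirectional curve fitting used DMSO as negative control and baseline.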

Read-out in assay [14]: Monocyte Chemoattractant Protein-1 (MCP1), CCL2 (gene 6347)
Nature of the assay: BSK_3C_MCP1: BioMAP Diversity Plus: 3C Assay for Monocyte Chemoattractant Protein-1 (MCP1) Biomarker Activity (AID 2283017; active means hit-call score of the fitted dose curve at least 0.9, where 1 is the maximum; inactive means score below 0.9). Conditions: primary human endothelial cells (HUVEC); actives raise or lower the signal. In outline: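 Primary human umbilical vein endothelial cells (3C system) were exposed to test chemical for 24 h, after which MCP-1 was quantified by ELISA. Activity was fitted bidirectionally against DMSO as negative control and baseline.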

Read-out in assay [15]: Monocyte Chemoattractant Protein-1 (MCP1), CCL2 (gene 6347)
Kind of assay: BSK_4H_MCP1: BioMAP Diversity Plus: 4H Assay for Monocyte Chemoattractant Protein-1 (MCP1) Biomarker Activity (AID 2283018; active means hit-call score of the fitted dose curve at least 0.9, where 1 is the maximum; inactive means score below 0.9). The conditions noted are these: primary human endothelial cells (HUVEC); actives raise or lower the signal. In outline: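 ELISA read-out of MCP-1 from human vascular endothelial primary cells taken at 24 hours after compound exposure. Activity was fitted in both directions relative to DMSO, which served as negative control.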

For assay [16], the target named is Retinoic acid receptor alpha (Homo sapiens) (UniProt P10276). Nature of the assay: ATG_RARa_TRANS: Attagene TRANS-FACTORIAL HepG2 Assay for human Retinoic Acid Receptor alpha (RARa) (AID 2283005). In outline:
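HepG2 cells transiently transfected with multiple reporter units expressing chimeric RARα-GAL4 fusion, with GAL4-UAS-driven reporters. After 24 h compound exposure, reporter mRNA induction quantified by RT-PCR and capillary electrophoresis with fluorescent labeling; gain-of-signal fitted relative to DMSO control.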

For assay [17], the target named is human RAR-related Orphan Receptor beta (RORb), RORB (gene 6096) (UniProt Q92753). Kind of assay: ATG_RORb_TRANS: Attagene TRANS-FACTORIAL HepG2 Assay for human RAR-related Orphan Receptor beta (RORb) (AID 2283010). In outline: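 Readout is reporter-gene mRNA induction, detected as fluorescence after RT-PCR and capillary electrophoresis, fitted for gain of signal against DMSO controls. Transiently transfected HepG2 liver cells carrying GAL4-UAS reporter constructs were treated for 24 hours.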

Assay [18] has as its target human Peroxisome Proliferator-activated Receptor alpha (PPARa), PPARA (gene 5465) (UniProt Q07869). Nature of the assay: ATG_PPARa_TRANS: Attagene TRANS-FACTORIAL HepG2 Assay for human Peroxisome Proliferator-activated Receptor alpha (PPARa) (AID 2283001). In outline: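 Gain-of-signal endpoint: reporter mRNA induction relative to DMSO, detected by fluorescent RT-PCR and capillary electrophoresis. HepG2 cells transiently carried GAL4-UAS-driven reporter units plus NR-Gal4 fusion; exposure lasted 24 h.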

In assay [19] the target is human RAR-related Orphan Receptor gamma (RORg), RORC (gene 6097) (UniProt P51449). Nature of the assay: ATG_RORg_TRANS: Attagene TRANS-FACTORIAL HepG2 Assay for human RAR-related Orphan Receptor gamma (RORg) (AID 2283011). In outline:
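Readout: reporter transcript induction (RT-PCR, fluorescent primer extension, capillary electrophoresis) after 24 h compound exposure of transiently transfected HepG2 cells carrying a RORg-Gal4 chimera and GAL4-UAS reporters; DMSO served as baseline, with increasing signal fitted.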

Read-out in assay [20]: Interleukin-1 alpha (IL1a), IL1A (gene 3552)
Kind of assay: BSK_BE3C_IL1a: BioMAP Diversity Plus: BE3C Assay for Interleukin-1 alpha (IL1a) Biomarker Activity (AID 2283016; active means hit-call score of the fitted dose curve at least 0.9, where 1 is the maximum; inactive means score below 0.9). Conditions: primary human bronchial epithelial cells; actives raise or lower the signal. In outline:
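BE3C primary human bronchial epithelium; cpd 24 h; IL-1a by ELISA; bidirectional fit vs DMSO; parallel SRB (0.1% SRB, 10% TCA fix, 560 nm) for cytotoxicity.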

Each structure is given as a SMILES string. “And” between values parts separate entries of the source, which are not always exact repeats. Equal entries are not always repeated. Inconclusive results are not listed. The source holds several records for some structures; these can differ, active in one and inactive in another. The source made the active and inactive calls. How the source made its calls, unless noted: active means hit-call score of the fitted dose curve at least 0.9, where 1 is the maximum; inconclusive means response in the unintended direction; inactive means score below 0.9.

One may read the AC50 as the concentration giving half of the maximal activity seen.

Chain of human Peroxisome Proliferator-activated Receptor delta (PPARd), PPARD (gene 5467) (Q03181 whole entry, looked up, the tested form may be a part): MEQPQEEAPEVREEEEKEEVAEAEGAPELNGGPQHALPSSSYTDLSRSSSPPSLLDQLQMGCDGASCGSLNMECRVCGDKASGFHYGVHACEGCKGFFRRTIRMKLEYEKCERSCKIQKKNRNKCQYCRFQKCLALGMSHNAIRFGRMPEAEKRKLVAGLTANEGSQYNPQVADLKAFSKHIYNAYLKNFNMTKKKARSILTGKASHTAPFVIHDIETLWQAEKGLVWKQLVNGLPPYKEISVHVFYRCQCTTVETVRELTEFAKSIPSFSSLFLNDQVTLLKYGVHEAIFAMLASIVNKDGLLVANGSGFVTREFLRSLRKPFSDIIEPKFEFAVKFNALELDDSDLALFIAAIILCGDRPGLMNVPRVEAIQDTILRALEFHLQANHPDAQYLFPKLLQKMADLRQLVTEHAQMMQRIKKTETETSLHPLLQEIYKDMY
Chain of E-selectin (Homo sapiens) (P16581 whole entry, looked up): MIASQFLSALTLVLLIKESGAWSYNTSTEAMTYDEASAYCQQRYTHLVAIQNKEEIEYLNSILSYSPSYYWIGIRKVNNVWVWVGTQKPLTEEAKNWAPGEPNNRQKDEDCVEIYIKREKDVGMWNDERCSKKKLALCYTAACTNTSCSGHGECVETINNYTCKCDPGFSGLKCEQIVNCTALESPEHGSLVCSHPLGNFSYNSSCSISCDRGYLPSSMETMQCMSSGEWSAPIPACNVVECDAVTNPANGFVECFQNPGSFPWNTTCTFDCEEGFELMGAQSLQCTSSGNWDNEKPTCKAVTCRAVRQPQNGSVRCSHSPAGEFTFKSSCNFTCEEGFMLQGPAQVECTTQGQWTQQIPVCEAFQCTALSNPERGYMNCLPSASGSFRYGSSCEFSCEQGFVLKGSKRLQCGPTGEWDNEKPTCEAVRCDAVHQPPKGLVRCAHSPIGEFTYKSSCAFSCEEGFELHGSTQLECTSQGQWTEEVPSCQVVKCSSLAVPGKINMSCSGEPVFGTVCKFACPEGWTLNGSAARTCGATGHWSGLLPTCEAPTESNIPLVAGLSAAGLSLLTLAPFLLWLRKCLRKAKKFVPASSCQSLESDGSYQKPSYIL
Chain of Peroxisome proliferator-activated receptor gamma (Homo sapiens) (P37231 whole entry, looked up, the tested form may be a part): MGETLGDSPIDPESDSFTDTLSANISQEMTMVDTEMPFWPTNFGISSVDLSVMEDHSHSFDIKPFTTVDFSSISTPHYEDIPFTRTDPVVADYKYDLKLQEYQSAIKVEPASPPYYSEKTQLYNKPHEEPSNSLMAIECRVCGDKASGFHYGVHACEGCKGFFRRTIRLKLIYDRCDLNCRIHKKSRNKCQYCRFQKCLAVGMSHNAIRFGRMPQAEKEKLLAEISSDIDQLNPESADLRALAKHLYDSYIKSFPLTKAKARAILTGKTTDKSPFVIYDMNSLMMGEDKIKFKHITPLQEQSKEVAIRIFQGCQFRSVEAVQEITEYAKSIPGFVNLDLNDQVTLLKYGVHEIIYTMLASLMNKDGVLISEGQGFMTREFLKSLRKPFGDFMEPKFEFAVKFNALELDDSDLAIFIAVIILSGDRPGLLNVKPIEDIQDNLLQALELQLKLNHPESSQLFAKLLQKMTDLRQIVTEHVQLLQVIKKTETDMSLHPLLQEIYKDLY
Chain of human Retinoid X Receptor beta (RXRb), RXRB (gene 6257) (P28702 whole entry, looked up, the tested form may be a part): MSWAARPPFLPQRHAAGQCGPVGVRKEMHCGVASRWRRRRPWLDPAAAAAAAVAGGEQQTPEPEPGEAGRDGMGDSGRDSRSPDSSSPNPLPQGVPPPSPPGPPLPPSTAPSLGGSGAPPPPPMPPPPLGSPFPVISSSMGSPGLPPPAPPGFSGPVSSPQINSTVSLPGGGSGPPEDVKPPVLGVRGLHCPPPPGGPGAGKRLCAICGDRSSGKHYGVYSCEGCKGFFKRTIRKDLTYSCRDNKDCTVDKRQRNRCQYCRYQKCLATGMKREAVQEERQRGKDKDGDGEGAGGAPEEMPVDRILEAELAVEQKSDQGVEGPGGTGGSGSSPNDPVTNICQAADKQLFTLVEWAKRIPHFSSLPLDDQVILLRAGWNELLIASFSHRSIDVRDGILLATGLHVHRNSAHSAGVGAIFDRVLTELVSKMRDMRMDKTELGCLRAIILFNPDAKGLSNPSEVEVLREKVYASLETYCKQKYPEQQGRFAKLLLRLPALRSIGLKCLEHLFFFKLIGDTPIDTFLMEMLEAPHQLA
Chain of Retinoic acid receptor RXR-alpha (Homo sapiens) (P19793 whole entry, looked up, the tested form may be a part): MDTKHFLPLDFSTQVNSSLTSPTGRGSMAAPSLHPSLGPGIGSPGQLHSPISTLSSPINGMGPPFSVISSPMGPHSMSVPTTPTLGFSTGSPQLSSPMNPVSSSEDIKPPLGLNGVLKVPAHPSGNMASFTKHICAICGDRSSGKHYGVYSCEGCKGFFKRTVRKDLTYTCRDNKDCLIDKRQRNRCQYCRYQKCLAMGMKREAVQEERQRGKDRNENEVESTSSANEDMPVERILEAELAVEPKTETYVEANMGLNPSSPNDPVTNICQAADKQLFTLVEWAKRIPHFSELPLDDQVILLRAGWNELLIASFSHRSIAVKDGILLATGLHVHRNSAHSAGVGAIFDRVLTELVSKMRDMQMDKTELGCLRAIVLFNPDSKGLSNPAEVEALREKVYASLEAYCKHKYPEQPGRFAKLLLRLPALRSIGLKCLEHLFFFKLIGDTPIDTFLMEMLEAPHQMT
Chain of human Retinoic Acid Receptor gamma (RARg), RARG (gene 5916) (P13631 whole entry, looked up): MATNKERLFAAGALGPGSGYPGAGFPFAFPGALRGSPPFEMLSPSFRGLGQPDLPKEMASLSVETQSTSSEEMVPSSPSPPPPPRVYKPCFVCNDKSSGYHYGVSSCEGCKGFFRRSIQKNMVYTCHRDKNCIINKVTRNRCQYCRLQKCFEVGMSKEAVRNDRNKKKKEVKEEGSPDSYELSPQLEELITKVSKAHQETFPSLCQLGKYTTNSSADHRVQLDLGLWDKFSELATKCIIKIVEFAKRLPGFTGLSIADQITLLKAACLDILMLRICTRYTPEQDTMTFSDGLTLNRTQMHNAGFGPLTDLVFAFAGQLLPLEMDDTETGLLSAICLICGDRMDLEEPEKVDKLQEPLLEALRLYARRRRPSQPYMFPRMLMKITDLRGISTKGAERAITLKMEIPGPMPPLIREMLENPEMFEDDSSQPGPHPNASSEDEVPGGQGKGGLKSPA
Chain of human Thyroid Receptor alpha (THRa1), THRA (gene 7067) (P10827 whole entry, looked up, the tested form may be a part): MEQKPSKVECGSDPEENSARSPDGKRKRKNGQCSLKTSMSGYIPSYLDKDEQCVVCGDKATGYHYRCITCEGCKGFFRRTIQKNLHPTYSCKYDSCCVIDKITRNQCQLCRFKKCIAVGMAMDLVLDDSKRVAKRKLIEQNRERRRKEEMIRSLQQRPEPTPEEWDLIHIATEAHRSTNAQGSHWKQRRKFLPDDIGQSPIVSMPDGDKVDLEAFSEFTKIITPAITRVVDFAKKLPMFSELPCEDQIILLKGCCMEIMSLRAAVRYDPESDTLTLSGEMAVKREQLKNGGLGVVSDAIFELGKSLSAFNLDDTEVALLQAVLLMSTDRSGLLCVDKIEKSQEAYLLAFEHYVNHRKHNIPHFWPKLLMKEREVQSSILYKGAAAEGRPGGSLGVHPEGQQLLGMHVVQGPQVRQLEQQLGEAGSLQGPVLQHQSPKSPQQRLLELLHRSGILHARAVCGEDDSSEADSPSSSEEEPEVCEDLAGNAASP
Chain of Nuclear receptor subfamily 1 group I member 2 (Homo sapiens) (O75469 whole entry, looked up, the tested form may be a part): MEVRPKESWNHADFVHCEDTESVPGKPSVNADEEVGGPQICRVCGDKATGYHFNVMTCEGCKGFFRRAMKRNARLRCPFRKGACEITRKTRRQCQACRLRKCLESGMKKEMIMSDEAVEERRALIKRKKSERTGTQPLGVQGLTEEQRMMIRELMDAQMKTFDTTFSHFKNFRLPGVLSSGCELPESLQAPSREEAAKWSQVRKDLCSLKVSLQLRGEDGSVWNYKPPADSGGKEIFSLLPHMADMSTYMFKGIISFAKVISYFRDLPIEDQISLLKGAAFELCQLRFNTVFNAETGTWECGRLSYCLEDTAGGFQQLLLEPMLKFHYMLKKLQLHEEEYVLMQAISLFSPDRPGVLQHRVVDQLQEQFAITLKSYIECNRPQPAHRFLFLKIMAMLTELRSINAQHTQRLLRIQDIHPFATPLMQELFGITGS
Chain of human RAR-related Orphan Receptor beta (RORb), RORB (gene 6096) (Q92753 whole entry, looked up, the tested form may be a part): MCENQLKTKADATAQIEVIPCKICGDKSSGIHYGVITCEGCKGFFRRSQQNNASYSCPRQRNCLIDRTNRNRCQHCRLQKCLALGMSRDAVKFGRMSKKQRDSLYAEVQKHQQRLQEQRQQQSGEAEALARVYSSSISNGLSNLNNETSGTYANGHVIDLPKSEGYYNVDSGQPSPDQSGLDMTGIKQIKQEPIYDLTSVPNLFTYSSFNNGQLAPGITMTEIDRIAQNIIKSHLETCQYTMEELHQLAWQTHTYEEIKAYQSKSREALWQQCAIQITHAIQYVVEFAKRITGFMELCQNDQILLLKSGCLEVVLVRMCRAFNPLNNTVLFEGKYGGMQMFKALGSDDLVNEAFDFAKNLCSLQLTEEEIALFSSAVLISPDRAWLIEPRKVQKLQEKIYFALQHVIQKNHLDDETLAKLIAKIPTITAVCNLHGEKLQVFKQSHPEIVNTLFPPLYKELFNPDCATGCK
Chain of human Retinoic Acid Receptor beta (RARb), RARB (gene 5915) (P10826 whole entry, looked up, the tested form may be a part): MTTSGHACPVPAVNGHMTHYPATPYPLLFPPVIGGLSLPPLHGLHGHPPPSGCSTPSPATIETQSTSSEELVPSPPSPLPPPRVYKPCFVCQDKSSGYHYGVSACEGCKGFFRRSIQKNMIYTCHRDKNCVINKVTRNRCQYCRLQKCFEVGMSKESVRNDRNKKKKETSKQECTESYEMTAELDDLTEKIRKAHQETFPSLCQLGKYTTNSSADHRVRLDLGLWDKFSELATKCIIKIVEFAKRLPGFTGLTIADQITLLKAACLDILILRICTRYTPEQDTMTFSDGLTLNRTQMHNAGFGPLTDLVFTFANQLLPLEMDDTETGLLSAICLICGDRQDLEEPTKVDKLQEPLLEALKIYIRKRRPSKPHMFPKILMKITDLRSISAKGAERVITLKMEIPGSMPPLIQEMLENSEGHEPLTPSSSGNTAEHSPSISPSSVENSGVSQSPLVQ

As to `O=C(c1ccccc1)C1CCCCC1`, the result in assay [1], in [2], in [3], in assay [4], in assay [5] and in assay [6] was inactive. In addition, the result in [7], in [8], in assay [9], in assay [10], in assay [11] and in assay [12] was inactive. Also, the result in [13], in [14] and in assay [15] was inactive. Also, the AC50 in [7] is 61.5 µM (active); in assay [8] it was 29.1 µM (active) and 8.99 µM (active) and 19.7 µM (active); in [11] it was 121 µM (active) and 57 µM (active) and 100 µM (active).

On to `CCCOC(=O)c1ccc(C(=O)OCCC)nc1`, for which the outcome in assay [1], in assay [2], in assay [3], in assay [4], in assay [5] and in assay [16] was inactive. For the same compound, the result in assay [6], in assay [7], in assay [8], in assay [9], in assay [17] and in assay [10] was inactive. In addition, the result in [11], in assay [12], in assay [13], in assay [14] and in [15] was inactive.

With `CC1(C)C(C=C(Cl)Cl)C1C(=O)OCc1cccc(Oc2ccccc2)c1` (stereo not given), the result in assay [1], in assay [2], in assay [18], in assay [4], in [17] and in [19] was inactive. Moreover, the compound was called inactive in [10], in assay [11], in assay [12], in assay [13], in assay [20] and in [14]. Moreover, the result in assay [15] was inactive. Besides, the concentration at half-maximal activity (AC50) is 4.29 µM (active) in assay [6] and 20.2 µM (active) in [8].
